Assay [1] can be described thus: qHTS assay to identify small molecule antagonists of the glucocorticoid receptor (GR) signaling pathway - cell viability counter screen (AID 720693). Further: nearly all actives have a fitted effect of over 55% in size.
Assay [2] can be described thus: qHTS assay for identifying genotoxic compounds that show differential cytotoxicity against isogenic chicken DT40 cell lines with known DNA damage response pathways - wild type cell line (AID 743012). Further: nearly all actives have a fitted effect of over 60% in size. Further: potency means the concentration at half of the fitted maximal effect. In outline:
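Wild type DT40, 300 cells/well, ~0.5 h settle at 37 C/5% CO2; compounds in DMSO added by pintool; 40 h at 37 C/5% CO2; CellTiter-Glo, 30 min RT; luminescence.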

The nature of assay [3]: qHTS assay for identifying genotoxic compounds that show differential cytotoxicity against isogenic chicken DT40 cell lines with known DNA damage response pathways - Rev3 mutant cell line (AID 743014). Further: nearly all actives have a fitted effect of over 55% in size. Further: potency means the concentration at half of the fitted maximal effect.
Assay [4] in a line: qHTS assay for identifying genotoxic compounds that show differential cytotoxicity against isogenic chicken DT40 cell lines with known DNA damage response pathways - Rad54/Ku70 mutant cell line (AID 743015). Further: nearly all actives have a fitted effect of over 60% in size. Further: potency means the concentration at half of the fitted maximal effect.
A short description of assay [5]: qHTS assay to identify small molecule antagonists of the androgen receptor (AR) signaling pathway - cell viability counter screen (AID 743033; further: nearly all actives have a fitted effect of over 45% in size; further: potency means the concentration at half of the fitted maximal effect).
A short description of assay [6]: qHTS assay to identify small molecule antagonists of the androgen receptor (AR) signaling pathway using the MDA cell line - cell viability counter screen (AID 743041; further: nearly all actives have a fitted effect of over 45% in size). The procedure, abridged:
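Same-well cytotoxicity was assessed by CellTiter-Fluor in MDA-kb2 AR-luc cells after 16 h of compound treatment under R1881 agonism.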

Values joined by “and” are separate entries in the source; they are usually repeats but may differ in a detail not shown here. Equal entries are not always repeated. Inconclusive results are not listed. Some compounds were tested as several samples or in several runs, with calls that do not always agree. Active and inactive are the calls of the source. The call rests on the fitted dose curve; in most records, active means well fitted curve in the direction sought with a large enough effect in the repeat runs; inconclusive means weak or mixed curves; inactive means no such curve, though single readings can be large; an effect the other way counts as inactive or inconclusive.

With `COc1cc(NCc2ccc3nc(N)nc(N)c3c2C)cc(OC)c1OC`, the Potency entry in assay [1] and in assay [6] was “inactive” each time. Also, the Potency was 0.133 µM (active) in assay [2], 0.15 µM (active) in assay [3], 0.266 µM (active) in assay [4] and 0.674 µM (active) in assay [5].
For `O=C1OC(=O)c2c(Br)c(Br)c(Br)c(Br)c21`, the Potency entry in assay [1], in assay [2], in assay [3], in assay [4], in assay [5] and in assay [6] was “inactive” throughout.
Turning to `COc1ccc(C)cc1`, the Potency entry in assay [1], in assay [2], in assay [3], in assay [4], in assay [5] and in assay [6] was “inactive” throughout.
On to `Cc1c[nH]c2ccccc12`, for which the Potency result in assay [1], in assay [2], in assay [3], in assay [4], in assay [5] and in assay [6] was “inactive” in each case.
Regarding `O=c1[nH][nH]c(=O)c2cc([N+](=O)[O-])ccc12`, the Potency entry in assay [1], in assay [2], in assay [3], in assay [4], in assay [5] and in assay [6] was “inactive” throughout.
Take `Nc1nc(-c2ccc([N+](=O)[O-])cc2)cs1`: the Potency entry in assay [1], in assay [2], in assay [3], in assay [4], in assay [5] and in assay [6] was “inactive” in each case.
In the case of `CNCc1ccc(NC(=O)c2c[nH]c3c2C(=O)CCC3)cc1`, the Potency entry in assay [1], in assay [5] and in assay [6] was “inactive” each time. Also, the Potency in assay [2] is 61.1 µM (active); in assay [3], 54.5 µM (active); in assay [4] it was 54.5 µM (active).
On to `O=C(O)CCS`, for which the Potency entry in assay [1], in assay [2], in assay [3], in assay [4], in assay [5] and in assay [6] was “inactive” in each case.
With `CCCCCCCCCCCCCCN(C)C`, the Potency result in assay [1], in assay [2], in assay [3], in assay [4], in assay [5] and in assay [6] was “inactive” in each case.
As to `CCCCCCC(CO)CCCC` (stereo not given), the Potency result in assay [1], in assay [2], in assay [3], in assay [4], in assay [5] and in assay [6] was “inactive” in each case.
Consider `CC1CCCO1` (stereo not given), for which the Potency entry in assay [1], in assay [2], in assay [3], in assay [4], in assay [5] and in assay [6] was “inactive” in each case.
In the case of `CC(C)(C)NCC(O)COc1cccc2c1C[C@H](O)[C@H](O)C2` (stereo not given in full), the Potency entry in assay [1], in assay [2], in assay [3], in assay [4], in assay [5] and in assay [6] was “inactive” in each case.
As to `COc1ccc(C(=O)NCc2ccc(OCCN(C)C)cc2)cc1OC`, the Potency entry in assay [1], in assay [2], in assay [3], in assay [4], in assay [5] and in assay [6] was “inactive” throughout.
Regarding `c1ccc2sc(SSc3nc4ccccc4s3)nc2c1`, the Potency result in assay [1], in assay [2], in assay [3], in assay [4], in assay [5] and in assay [6] was “inactive” each time.
For `CC(C)(C(=O)c1cccnc1)c1cccnc1`, the Potency result in assay [1], in assay [2], in assay [3], in assay [4], in assay [5] and in assay [6] was “inactive” throughout.
`CC(C)(C)CCCCCCOC(=O)c1ccccc1C(=O)OCCCCCCC(C)(C)C`: the Potency result in assay [1], in assay [2], in assay [3], in assay [4], in assay [5] and in assay [6] was “inactive” in each case.
On to `CC(C)c1ccc(C#N)cc1`, for which the Potency entry in assay [1], in assay [2], in assay [3], in assay [4], in assay [5] and in assay [6] was “inactive” each time.
On to `CC(=O)NNC(C)=O`, for which the Potency result in assay [1], in assay [2], in assay [3], in assay [4], in assay [5] and in assay [6] was “inactive” each time.
`CCCCCc1ccco1`: the Potency entry in assay [1], in assay [5] and in assay [6] was “inactive” throughout. The Potency is 39.8 µM (active) in assay [2], 44.7 µM (active) in assay [3] and 31.6 µM (active) in assay [4].
As for `CC[C@H]1OC(=O)[C@H](C)[C@@H](O[C@H]2C[C@@](C)(OC)[C@@H](O)[C@H](C)O2)[C@H](C)[C@@H](O[C@@H]2O[C@H](C)C[C@H](N(C)C)[C@H]2O)[C@](C)(O)C[C@@H](C)/C(=N\OCOCCOC)[C@H](C)[C@@H](O)[C@]1(C)O`, the Potency result in assay [1], in assay [5] and in assay [6] was “inactive” throughout. Also, the Potency result in assay [2] was “inactive and 14.3 µM (active)”; in assay [3] it was “inactive and 8.07 µM (active)”; in assay [4] it was “inactive and 14.3 µM (active)”.
Turning to `CCCC(=O)OC(=O)CCC`, the Potency entry in assay [1], in assay [2], in assay [3], in assay [4], in assay [5] and in assay [6] was “inactive” throughout.
As for `CC(CO)(CO)C(=O)O`, the Potency result in assay [1], in assay [2], in assay [3], in assay [4], in assay [5] and in assay [6] was “inactive” in each case.
Take `NC(=O)c1ccccc1[N+](=O)[O-]`: the Potency result in assay [1], in assay [2], in assay [3], in assay [4], in assay [5] and in assay [6] was “inactive” in each case.
Take `COc1ccc(-c2cc(C(F)F)nn2-c2ccc(S(N)(=O)=O)cc2)cc1F`: the Potency entry in assay [1], in assay [2], in assay [3], in assay [4], in assay [5] and in assay [6] was “inactive” each time.
Regarding `O=C1NC(=O)c2cccc3cccc1c23`, the Potency result in assay [1], in assay [2], in assay [3], in assay [5] and in assay [6] was “inactive” each time. For the same compound, in assay [4], the Potency is 48.6 µM (active).
In the case of `CCOCCC(=O)OCC`, the Potency entry in assay [1], in assay [2], in assay [3], in assay [4], in assay [5] and in assay [6] was “inactive” in each case.
In the case of `CCC(=O)OCc1ccc(OC)cc1`, the Potency result in assay [1], in assay [2], in assay [3], in assay [4], in assay [5] and in assay [6] was “inactive” each time.
For `COc1ccc(/C=C/C(=O)c2ccc(OC)cc2OC)cc1`, the Potency result in assay [1], in assay [5] and in assay [6] was “inactive” each time. For the same compound, the Potency in assay [2] was 10.6 µM (active); in assay [3] it was 16.8 µM (active); in assay [4] it was 18.8 µM (active).
With `CCOC(=O)C(C)O` (stereo not given), the Potency entry in assay [1], in assay [2], in assay [3], in assay [4], in assay [5] and in assay [6] was “inactive” in each case.
For the compound `CCCCCCCCCCCCCCCC(=O)OCC`, the Potency entry in assay [1], in assay [2], in assay [3], in assay [4], in assay [5] and in assay [6] was “inactive” throughout.

The record behind these values is PubChem BioAssay (Tox21).
